Compound activity from PubChem BioAssay.
Hits are enriched below; roughly 2.5% of the tested compounds scored in any of these assays.
Cruzain inh Det: inhibitors of Trypanosoma cruzi cruzain with detergent; purified cruzain, Z-FR-AMC fluorescence, 0.01% Triton; hit rate 0.43% among 200,000; Potency, µM, inactives show max response, negative = inhibition, hits mostly inhibitors; AID 1478;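 further: plate controls were neutral wells for no effect and buffer without enzyme for full effect; nearly all actives have a fitted effect of over 40% in size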
Target sequence (P25779 123-467 limits assumed): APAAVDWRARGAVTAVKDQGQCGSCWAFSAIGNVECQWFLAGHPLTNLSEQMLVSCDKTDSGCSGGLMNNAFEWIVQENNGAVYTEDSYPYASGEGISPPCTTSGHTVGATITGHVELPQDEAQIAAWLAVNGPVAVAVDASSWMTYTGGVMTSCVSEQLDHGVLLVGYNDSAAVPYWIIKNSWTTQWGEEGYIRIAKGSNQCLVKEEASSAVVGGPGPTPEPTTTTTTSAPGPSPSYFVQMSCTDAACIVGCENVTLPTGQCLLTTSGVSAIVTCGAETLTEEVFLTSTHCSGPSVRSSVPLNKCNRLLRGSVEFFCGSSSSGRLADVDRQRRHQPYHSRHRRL
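In this qHTS format, compounds are incubated with 1.5 nM cruzain for 15 min at room temperature before 2 uM Z-FR-AMC is added. Release of AMC is followed at 360/450 nm, and progress is taken as the 60 s fluorescence difference.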
Cruzain noTriton: inhibitors of Trypanosoma cruzi cruzain without detergent. P25779. purified cruzain, Z-FR-AMC fluorescence, no detergent. Potency, µM, without a hit: max response, negative = inhibition, hits mostly inhibitors. hit rate 2.3% among 200,000;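 further: plate controls were enzyme without inhibitor for no effect and buffer without enzyme for full effect; nearly all actives have a fitted effect of over 40% in size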
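Detergent-free condition (0.00005% Triton X-100) in acetate buffer pH 5.5 with DTT. 1.5 nM enzyme and compound were pre-mixed 15 min, then 2 uM Z-FR-AMC substrate added; reaction progress from fluorescence change between first and third reads (60 s).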
* = called active by the depositor; u = inconclusive; ! = a repeat was not active. The call rests on the fitted dose curve; in most records, active means well fitted curve in the direction sought with a large enough effect; inconclusive means small, poorly fitted or top-dose-only effect, or another doubt; inactive means no such curve, though single readings can be large; an effect the other way counts as inactive or inconclusive. Potency means the concentration at half of the fitted maximal effect.

SMILES	Cruzain inh Det	Cruzain noTriton
CN(C)CCn1c(=O)n(Cc2ccco2)c(=O)c2c3c(sc21)CCCCC3	5%	5%
CCOc1ccc(CCNC(=O)Cn2c(-c3cccs3)cc3cc(F)ccc32)cc1OCC	-3%	15%
COc1cccc(NC(=O)CSc2nc(=O)n(Cc3ccco3)c3c2CCC3)c1	-4%	-14%
CCc1cc2c(cc3c(=O)n(CC(=O)NC4CCCCC4)nc(CC)n32)s1	0%	-8%
Cc1ccc(-n2c(C)cc(/C=N/NC(=O)c3ccncc3)c2C)cc1	-7%	-5%
Cc1nn(-c2nnc(NCc3ccccc3)nn2)c(C)c1Br	13µM*	u
CN1C(=O)c2ccccc2Sc2ccc(NC(=O)N3CCN(c4ccccc4)CC3)cc21	-1%	-5%
COc1ccccc1N1CCN(c2nc3c(S(=O)(=O)c4ccc(C)c(C)c4)nnn3c3ccc(Cl)cc23)CC1	0%	u
Cc1cc(C)c2oc(C(=O)Nc3sc4c(c3C(=O)NCc3ccco3)CCC4)cc(=O)c2c1	-1%	-6%
COc1ccc(/C=N/NC(=S)Nc2ccccc2)cc1COc1ccc(F)cc1	-9%	7.9µM*
CC1(C)CC(=O)c2c(oc3c(Cl)cc(NS(=O)(=O)c4ccc(Br)cc4)cc23)C1	-2%	-3%
COc1ccc(Nc2oc(-c3ccco3)nc2S(=O)(=O)c2ccc(F)cc2)cc1	-25%	25µM*
COc1cc(OC)cc(C(=O)N2CC(=O)Nc3ccc(Cl)cc3C2c2ccccc2)c1 (stereo not drawn)	-7%	5%
COc1cc(NC(=O)CSc2nc(-c3ccco3)cc(C(F)(F)F)n2)cc(OC)c1OC	-1%	9%
CCCc1nnc(NC(=O)c2nc(SCC)ncc2Cl)s1	-9%	-17%
COc1ccc(Nc2ccc3cc(S(=O)(=O)N4CCCC4)ccc3n2)cc1Cl	-4%	25µM*
CC(C)(C)c1ccc(OCCOCCn2c(-c3ccc(Cl)cc3)nc3ccccc3c2=O)cc1	8%	-8%
CSCC[C@H](NC(=O)c1ccc(Cl)c([N+](=O)[O-])c1)c1nc2ccccc2[nH]1	14µM*	-9%
CCOC(=O)c1cc(S(=O)(=O)N2CCN(c3ccccc3OC)CC2)[nH]n1	-1%	-1%
Cc1ccc(N2CCN(S(=O)(=O)c3ccc(F)c(C(=O)Nc4ccc(Cl)cc4Cl)c3)CC2C)cc1 (stereo not drawn)	1%	-9%
O=C(NCCC1=CCCCC1)c1ccc2c(c1)sc1nc(-c3ccc(F)cc3)cn12	-1%	7%
C=CCNc1ncnc2c1[nH]c1ccc(Cl)cc12	u	13µM*
Cc1cc(=O)n(CC(=O)N2CCCCC2)c2c1c(C)nn2C	-2%	-2%
Nc1ccc(N=Nc2ccccc2)c(N)n1	-3%	20µM*!
O=C(Nc1ncc(S(=O)(=O)c2ccc([N+](=O)[O-])cc2)s1)c1ccc2ccccc2c1	0%	20µM*
SMILES	Cruzain inh Det	Cruzain noTriton
COc1cccc(-n2c(SCC(=O)Nc3sc4c(c3C(N)=O)CCC4)nc3ccccc3c2=O)c1	2%	25µM*
Cc1cccc(N2CCN(S(=O)(=O)c3ccc4c(c3)C(C(C)C)C(=O)N4)CC2)c1C (stereo not drawn)	-7%	-5%
CCc1ccc(CNC(=O)c2ccc3nc(C(C)C)oc3c2)cc1	-7%	26%
CCC(C)c1ccc(OCCn2cc(/C=N/NC(=O)CSc3nnc(C)s3)c3ccccc32)cc1 (stereo not drawn)	1%	4µM*
COc1ccccc1NC(=O)C1=C(C)NC(SCC(=O)c2ccccc2)=C(C#N)C1c1ccco1 (stereo not drawn)	-4%	16µM*
O=C(Nc1ccc(Cl)c(Cl)c1)Nc1ccc(N2CCCC2)c(S(=O)(=O)Nc2ccccc2Cl)c1	-1%	u
Cc1cccn2c(=O)c3cc(C(=O)NCc4ccco4)c(=N)n(CCOCCO)c3nc12	-4%	5%
Cc1ccc(/C=C2\SC(=S)N(CC(=O)Nc3ncc(Cc4ccccc4Cl)s3)C2=O)cc1	-10%	3.2µM*
COC(=O)c1ccccc1NC(=O)NCc1ccc2c(c1)OCO2	1%	-9%
Cc1ccc(NC(=O)N2CCc3c(sc4c3CCCC4)C2c2ccccc2)cc1F (stereo not drawn)	-1%	7.9µM*
O=c1c2ccccc2nc(-c2ccc(Cl)cc2)n1CCCCOc1ccc(F)cc1	-2%	-5%
O=C(NCCN1C(=O)S/C(=C\c2ccc(Cl)c(Cl)c2)C1=O)c1ccc2c(c1)C(=O)N(Cc1ccncc1)C2=O	-8%	13µM*
COc1ccc(N=C2C(=Nc3ccc(OC)cc3)N(c3ccc(OC)cc3)C(=S)N2c2ccccc2)cc1	0%	u
CCOC(=O)c1c(NC(=O)c2ccccc2)sc2c(O)c(CN(CC)CC)ccc12	-1%	16µM*
O=C1CC(N(CCc2ccccc2)C(=S)Nc2ccccc2)C(=O)N1c1ccccc1 (stereo not drawn)	-1%	-2%
Cc1cccc2cc(CN(Cc3cccs3)C(=S)NCC3CCCO3)c(=O)[nH]c12 (stereo not drawn)	-8%	3%
CCc1ccc(NC(=O)Cn2c(=O)n(CCCCC(=O)NCCc3ccccc3)c(=O)c3ccccc32)cc1	-2%	-2%
O=C(O)c1cccc(Cn2c(Cl)c(/C=N/NC(=O)c3ccccc3)sc2=O)c1	-3%	-16%
CCC1CCc2c(sc(NC(=O)C3c4ccccc4Oc4ccccc43)c2C#N)C1 (stereo not drawn)	-5%	7.9µM*
CCc1ccccc1Nc1nn2c(=O)c3ccc(C(=O)Nc4ccc(OC)cc4)cc3nc2s1	-2%	-20%
Cc1ccn2c(Nc3c(C)cccc3C)c(-c3ccsc3)nc2c1	-13%	u
O=C(CSc1ncnc2c1cnn2-c1ccc(Cl)cc1)NCc1ccc2c(c1)OCO2	3%	13µM*
COc1ccc(-c2onc3ccc(Cl)cc23)cc1	-5%	-5%
Cc1ccc(NC(=O)CN2CCC(NC(=O)C3CCCCC3)CC2)c(Br)c1	-2%	-13%
O=C(Nc1ccccc1C(=O)OCc1cc(=O)n2c3c(sc2n1)CCCC3)c1ccc(F)cc1	1%	10%
SMILES	Cruzain inh Det	Cruzain noTriton
COc1ccc(C)cc1NC(=O)C(NS(=O)(=O)c1cccs1)c1ccccc1 (stereo not drawn)	-2%	-25%
COc1ccc(NS(=O)(=O)c2cc([N+](=O)[O-])ccc2N/N=C\c2c(C)[nH]c3ccccc23)cc1	2%	u
N#Cc1ccc(C23CC4(C2)[C@H](CN(Cc2ccc(-c5ccccc5)cc2)[C@@H]4c2ccccc2)C3c2ccccc2)cc1 (stereo partly drawn)	-4%	13µM*
O=C(NC1(C(F)(F)F)C(=O)Nc2c1c(=O)[nH]c(=O)n2CCc1ccccc1)c1ccc(Cl)cc1Cl (stereo not drawn)	-2%	-7%
Cc1ccc(CNC(=O)C2CCCN(Cc3nc(-c4cccc(C)c4)oc3C)C2)cc1 (stereo not drawn)	10%	24%
Cc1cc(C(F)(F)F)nn1-c1nc(-c2ccccc2)cc(C(F)(F)F)n1	-12%	-2%
CCOc1cccc(C(=O)Nc2c(C(=O)c3ccc(OC)cc3)oc3ccccc23)c1	0%	10%
Cc1ccc(C(=O)Nc2ccc(S(=O)(=O)N3CCc4ccccc43)cc2)o1	0%	-16%
CCC(C(=O)NC1CCCC1)N(C(=O)Cn1nnc(-c2cccs2)n1)c1cnc2ccccc2c1 (stereo not drawn)	0%	7%
COc1cc(C2C(C(=O)Nc3ccc(C)cc3C)=C(C)Nc3nc4ccccc4n32)cc(OC)c1OC (stereo not drawn)	-5%	-6%
COc1ccc(CN=Cc2[nH]c3ccc(Br)c(Cl)c3c2O)cc1	-15%	25µM*
CC1CCN(c2oc(/C=C/c3ccc(F)cc3)nc2C#N)CC1	1%	4%
Cc1nn(-c2ccccc2)c(N2CCCC2)c1/C=N/NC(=S)Nc1cc(C(F)(F)F)ccc1Cl	-4%	10µM*
Cc1ccc(C(=O)c2no[n+]([O-])c2C(=O)c2ccc(C)cc2)cc1	u	25µM*
Cc1ccc(C(=O)Nc2ncc(Cc3ccccc3)s2)o1	-2%	-6%
COc1cccc(C2C3=C(N=c4s/c(=C\c5cccc(O)c5)c(=O)n42)c2ccccc2CC3)c1OC (stereo not drawn)	0%	10µM*
